Shown are actives, neighbours in structure and some others; about 5.7% of the full set was active somewhere.
HepG2 tox = qHTS for Inhibitors of TGF-b: Cytotox Counterscreen; HepG2 CAGA-GFP viability, ATP luminescence, 18 h; Potency, µM (doses to about 46.1 µM), for the others: at the top dose activity change, negative = cytotoxicity, actives largely listed as cytotoxic; 410,000 tested, 0.76% active; AID 588856, 2011; also: potency is read from the fitted curve at half-maximal effect
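CellTiter-Glo luminescence gave cytotoxicity after 18 hours at 37 degrees C. The cells were HepG2 CAGA-GFP in 1% FBS DMEM, stimulated with 500 pg/mL TGF-beta after compound addition. %Activity was normalised to no-cell wells (complete cell-killing) and DMSO (no toxicity), and curves were fitted and classified.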
S2 tox = Viability Counterscreen for Primary qHTS for Inhibitors of ATXN expression; S2 cells (HEK-293 line with an ATXN2-luciferase reporter) viability, CellTiter-Fluor protease fluorescence, 24 h; Potency, µM (series often up to 56.7 µM), hits mostly cytotoxic; 400,000 tested, 0.49% active; AID 651635, 2014; also: potency is read from the fitted curve at half-maximal effect; nearly all actives have a fitted effect of over 40% in size
ATXN2 expr inh = Primary qHTS for Inhibitors of ATXN expression; 360,000 tested, 0.72% active; HEK-293 ATXN2-luciferase reporter, luminescence, 24 h; AID 1745845, 2022; Potency, µM (doses to about 57 µM), without a hit: at the highest dose activity change, negative = inhibition, most hits filed as inhibitors; also: potency is read from the fitted curve at half-maximal effect; % is scaled to controls: 0 for no effect and ±100 for the full control effect; nearly all actives have a fitted effect of over 55% in size
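qHTS (up to 57 uM final) was run with 24 h compound exposure of reporter cells at 37 °C. Each well was multiplexed: SteadyGlo luminescence measured ATXN2-luciferase expression after a fluorogenic Gly-Phe-AFC viability readout (25 uM final).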
IL1B secr inh = qHTS for Inhibitors of Inflammasome Signaling: IL-1-beta AlphaLISA Primary Screen; activity change, % at 57.5 µM; AID 743279, 2014; 360,000 tested, 4.7% active; THP-1 LPS/ATP IL-1B secretion, AlphaLISA, 16 h; stronger effect = lower value; in the data active = activity change below about -50%; inconclusive = mostly about -30% to -49%; also: % is scaled to controls: 0 for no effect and ±100 for the full control effect
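Secreted IL-1B measured by AlphaLISA bead assay after 16 h compound exposure of THP-1 cells; compounds (final up to 57.5 uM) added 1 h before LPS (250 ng/mL) and ATP (1.25 mM) stimulation; lower signal means less secretion.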
TGFb SMAD3 inh = qHTS for Inhibitors of TGF-b; AID 588855, 2011; 410,000 tested, 1.2% active; Potency, µM (titrated, usually from 46.1 µM), for the others: at the top dose activity, negative = inhibition, usual class: inhibitors; HepG2 CAGA-GFP TGF-b/SMAD3 reporter, GFP fluorescence, 18 h; TGF-beta stimulated, 500 pg/mL final; also: potency is read from the fitted curve at half-maximal effect; % is scaled to controls: 0 for no effect and ±100 for the full control effect; nearly all actives have a fitted effect of over 65% in size
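Inhibition of TGF-beta-driven CAGA-GFP reporter expression in HEPG2 cells is measured by cellular GFP fluorescence after 18 h stimulation with 500 pg/mL recombinant TGF-beta in 1% FBS medium at 37 degrees C.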
* = called active by the depositor; i = inactive; ? = inconclusive; . = not tested or not shown; [ ] = dose if it differs, or a comment. Unless noted, calls follow the shape of the dose curve; as a rule, active = well fitted curve in the direction sought with a large enough effect; inconclusive = small, poorly fitted or top-dose-only effect, or another doubt; inactive = no such curve, though single readings can be large; an effect the other way counts as inactive or inconclusive.

SMILES	HepG2 tox	S2 tox	ATXN2 expr inh	IL1B secr inh	TGFb SMAD3 inh
COc1ccc(OC)c(CNS(=O)(=O)c2cc(-c3onc(C)c3C)ccc2C)c1	-21%	.	.	.	-7%
CCOC(=O)/C(=C\c1ccccc1)C(=O)c1cc(C(C)=O)c(Nc2ccccc2)s1	3.2µM*	20µM*	11µM*	-101*	-9%
COc1ccc(OCc2cccc(C(=O)O)c2)cc1	-57%	i	0.32µM*	1	3%
Cc1cccc(-n2c(SCC(=O)Nc3ccc(C)c(C)c3)nc3n[nH]c(C)c3c2=N)c1	-26%	.	.	.	?
COc1cccc(/C=C2\SC(=S)N(CCC(=O)NC3C=CS(=O)(=O)C3)C2=O)c1 (centres undefined)	-38%	i	7%	-67*	?
O=C(O)c1ccc(NC(=S)NC(=O)c2cccc(COc3ccccc3)c2)cc1	-26%	i	10%	-54*	-2%
CCCCCOc1ccc(C(O)C(CN2CCOCC2)c2ccccc2)cc1 (centres undefined)	-24%	i	-12%	-62*	-1%
CC(C(=O)Nc1ccc(C(F)(F)F)cc1)N(C)CC(=O)N1CCN(Cc2ccccc2)CC1 (centres undefined)	-16%	i	-19%	-51*	?
CCCCC(=O)N(C)c1c(CC)nc2c(OCc3cc(Cl)cc(Cl)c3)cccn12	-76%	i	0%	-62*	?
O=C(/C=C/NNC(=O)c1ccccc1)c1ccccc1	-17%	i	-5%	37	-29%
CN(C)c1ccc(/C=C/c2ccnc3cc(Cl)cc(Cl)c23)cc1	1%	.	.	.	6%
NC(=O)/C=C/C(=O)Nc1ccc(Cl)cc1	5%	?	?	-78*	-24%
Clc1ccc2c(N/N=C/c3ccc(Br)cc3)ccnc2c1	1%	?	-34%	-98*	25%
COc1ccc(/C=N/NC(=O)c2cc(-c3cccn3C)n[nH]2)cc1OC	-49%	i	2%	?	-20%
O=C(CC(SCCO)c1ccc2c(c1)OCO2)c1ccco1 (centres undefined)	-25%	i	32%	-56*	-17%
Cc1ccc(S(=O)(=O)c2nc(-c3ccccc3)oc2N2CCCCCC2)cc1	-18%	i	-28%	.	-15%
COc1cccc(-c2ncn(CCc3ccccc3OC)c2C(C)C)c1	.	11µM*	?	-10	.
COc1ccc(NC(=S)NC(NC(=O)c2cccc(C)c2)C(Cl)(Cl)Cl)c([N+](=O)[O-])c1 (centres undefined)	-37%	i	24%	-10	-13%
CC(C)C[C@H]1CNC(=S)N1C[C@H]1CCCN1C[C@H](Cc1ccc(O)cc1)N1C[C@H](CC(C)C)N(CCc2ccccc2)C1=S	-4%	?	?	-63*	?
CCCCN(CC)CCNC(=O)C1CCN(c2nnc(C)c3c(C)n(-c4ccc(C)cc4)nc23)CC1	-5%	.	.	.	0%
COc1ccc(N(C(=O)C2CCCCC2)S(=O)(=O)c2cccc3cccnc23)cc1	-5%	i	4%	-52*	0%
O=C(C1CCCCC1)N1CCN(c2ccnc3cc(Cl)ccc23)CC1	-160%	?	18µM*	?	-24%
CN(CCO)C(=O)c1cn(C2CCCN(Cc3ccc4ccccc4c3)C2)nn1 (centres undefined)	.	i	.	.	.
Cc1ccc(-c2csc(C(O)c3cccc(Cl)c3)n2)cc1C (centres undefined)	-54%	i	-1%	-7	13µM*
COc1ccccc1-c1ccc(C(=O)N(C)CC2COCCO2)c(N2CCN(c3ccccc3F)CC2)n1 (centres undefined)	.	i	.	.	.
SMILES	HepG2 tox	S2 tox	ATXN2 expr inh	IL1B secr inh	TGFb SMAD3 inh
O=C(Nc1ccc(Cl)cn1)c1ccc([N+](=O)[O-])o1	18µM*	i	?	-226*	11µM*
COc1ccc2sc(N(CCCN(C)C)C(=O)c3ccc(S(=O)(=O)N(C)Cc4ccccc4)cc3)nc2c1	-45%	?	-34%	-93*	-21%
Cc1ccc(N(CCC#N)C(=O)CCl)cc1C	11µM*	.	?	-98*	?
O=[N+]([O-])c1cc(S(=O)(=O)Nc2ccccc2)ccc1N1CCN(c2ccc(O)cc2)CC1	-18%	?	-20%	-4	?
CCCCCCCCN1[C@@H](CC(=O)O)c2cc(C(F)(F)F)ccc2S1(=O)=O	-39%	i	-12%	8	11µM*
Cc1ccc(C(=O)/C=C\C(=O)c2ccc(C)cc2)cc1	-47%	i	-10%	-62*	?
CCn1c(=O)c2cc(C(=O)N(C)c3cc(Cl)c(OC)cc3OC)sc2c2ccccc21	1%	i	-23%	.	-9%
Cc1c(C(=O)NCc2ccc(F)cc2)sc(=O)n1Cc1ccc(Cl)c(Cl)c1	-24%	i	?	-86*	?
CCC(C)c1ccc(NC(=S)NCCn2cc(Cl)cn2)cc1 (centres undefined)	-33%	i	-35%	?	-23%
CCc1ccc(NC(=S)/N=C(\N)Nc2nc(C)c3cc(CC)ccc3n2)cc1	-4%	?	-25%	-64*	?
O=C(COc1ccc(F)cc1)Nc1ccccc1C(=O)OCc1cc(=O)n2ccsc2n1	2%	i	14%	.	-1%
COc1ccccc1C1CN(CC(=O)N2CCC(N3CCOCC3)CC2)Cc2ccccc2O1 (centres undefined)	.	i	.	.	.
CN1CCN(c2nc(-c3cccnc3)nc3ccccc23)CC1	-31%	i	-15%	?	7%
Cc1ccc(-c2ccc(/C=N/n3cnnc3)o2)cc1Cl	-16%	i	-7%	-28	-1%
O=C(O)CCCCCCCCCCP(=O)(c1ccccc1)c1ccccc1	15%	?	1%	31	-3%
CN(c1ccccc1)S(=O)(=O)c1ccc(NC(=O)c2ccc(F)cc2)cc1	2%	i	20%	-86*	?
O=C(NCC1CCCO1)c1cc2c([nH]c3ccccc32)c(-c2cccc(Cl)c2)n1 (centres undefined)	-4%	?	?	-65*	?
CCn1c(-c2cccc(OC)c2)nc2cc(NC(C)=O)cc(C(=O)N3CCCC(C(C)=O)C3)c21 (centres undefined)	.	i	.	.	.
Cc1cc(NCc2ccccn2)n2ncc(-c3ccc(Cl)cc3)c2n1	-49%	?	-14%	-3	11µM*
